# According to PubChem BioAssay:
# Several values for one entry are separate records, joined by “and”; a condition that tells them apart may be missing. Equal values may be shown once.
# Tests used:
# [1] = test system: Human papillomavirus type 1a protein E7 (residues 44-93); assay: small molecules binding HPV E7 44-93 – biochemical, small-molecule microarray, residues 44-93, 635 nm fluorescence, primary screen (AID 1108); settings: fluorescence 635 nm, higher = more signal;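 also: E7 fragment applied at 1 µg/mL in TBST for 1 h at 4 C; score combines spot fluorescence with its signal to noise ratio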
# [2] = hepatitis C replication reporter changes, two-sided – Huh7 cells, luciferase reporter, HCV replication inhibitor project, primary screen (AID 1109); settings: Huh7 HCV replicon luciferase reporter, 48 h; higher = more signal;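 also: huh7 hepatoma cells harbouring a luciferase neomycin HCV replicon reporter; luciferase luminescence as measure of HCV replicon replication; test concentration not given here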
# [3] = molecular target: Left-right determination factor 2 (Homo sapiens) (UniProt O00292); assay: small molecules binding LEFTY2 protein – biochemical, small-molecule microarray, 635 nm fluorescence scan, primary screen (AID 1110); settings: higher = more signal
# Left-right determination factor 2 (Homo sapiens), sequence (O00292 whole entry, looked up): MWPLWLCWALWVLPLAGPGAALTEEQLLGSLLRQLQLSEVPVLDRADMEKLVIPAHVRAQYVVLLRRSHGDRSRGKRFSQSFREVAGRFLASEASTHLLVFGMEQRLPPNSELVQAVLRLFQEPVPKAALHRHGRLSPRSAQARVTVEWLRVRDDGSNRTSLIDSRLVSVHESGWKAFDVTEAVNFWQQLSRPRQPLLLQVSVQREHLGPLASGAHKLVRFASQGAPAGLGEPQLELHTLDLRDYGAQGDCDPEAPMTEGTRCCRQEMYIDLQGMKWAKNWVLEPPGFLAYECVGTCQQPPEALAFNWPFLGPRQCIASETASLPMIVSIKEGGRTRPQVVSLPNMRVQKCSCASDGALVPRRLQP
# [4] = molecular target: Calmodulin-1 (Homo sapiens) (UniProt P0DP23); assay: small molecules binding calmodulin-1 with EGTA – biochemical, small-molecule microarray, Cy5-labelled CALM1, profiling panel (AID 1111); settings: Cy5-CALM1 binding fluorescence, higher = more signal;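 also: labelled calmodulin applied in Tris saline Tween buffer holding calcium plus EGTA and DTT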
# [5] = molecular target: Calmodulin-1 (Homo sapiens) (UniProt P0DP23); assay: small molecules binding Ca-loaded calmodulin-1 – biochemical, small-molecule microarray, Cy5-labelled CALM1, plus calcium, artefact control for SMM control-protein annotation, profiling panel (AID 1112); settings: Cy5-CALM1 binding fluorescence, higher = more signal;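 also: score merges spot fluorescence with signal to noise from triplicate slides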
# [6] = probe aWnt5a binding to arrayed compounds – biochemical, biotinylated probe, 635/667 nm fluorescence, primary screen (AID 1113); settings: small-molecule microarray, higher = more signal;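 also: score merges 667 nm fluorescence intensity with signal-to-noise per printed feature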
# [7] = probe aShh binding to arrayed compounds – biochemical, biotinylated probe, 635/667 nm fluorescence, primary screen (AID 1114); settings: small-molecule microarray, higher = more signal;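 also: probe is biotin-labelled aShh protein from a stem cell growth factor screen; measures binding of labelled protein to compounds printed on the slide; score merges feature fluorescence at 667 nm with signal-to-noise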
# [8] = probe aNog binding to arrayed compounds – biochemical, biotinylated probe, 635/667 nm fluorescence, primary screen (AID 1115); settings: small-molecule microarray, higher = more signal;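 also: probe is biotinylated aNog protein used at 0.15 µg/mL for 1 h at 4 C; z-score combines 667 nm fluorescence of each spot with its signal to noise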
# [9] = molecular target: Torsin-1A-interacting protein 1 (Homo sapiens) (UniProt Q5JTV8); assay: compound microarray binding of lysate hLAP1 – cell lysate, small-molecule microarray, COS7 lysate, 635/667 nm fluorescence, primary screen (AID 1116); settings: 635 nm fluorescence, higher = more signal
# Torsin-1A-interacting protein 1 (Homo sapiens), sequence (Q5JTV8 whole entry, looked up): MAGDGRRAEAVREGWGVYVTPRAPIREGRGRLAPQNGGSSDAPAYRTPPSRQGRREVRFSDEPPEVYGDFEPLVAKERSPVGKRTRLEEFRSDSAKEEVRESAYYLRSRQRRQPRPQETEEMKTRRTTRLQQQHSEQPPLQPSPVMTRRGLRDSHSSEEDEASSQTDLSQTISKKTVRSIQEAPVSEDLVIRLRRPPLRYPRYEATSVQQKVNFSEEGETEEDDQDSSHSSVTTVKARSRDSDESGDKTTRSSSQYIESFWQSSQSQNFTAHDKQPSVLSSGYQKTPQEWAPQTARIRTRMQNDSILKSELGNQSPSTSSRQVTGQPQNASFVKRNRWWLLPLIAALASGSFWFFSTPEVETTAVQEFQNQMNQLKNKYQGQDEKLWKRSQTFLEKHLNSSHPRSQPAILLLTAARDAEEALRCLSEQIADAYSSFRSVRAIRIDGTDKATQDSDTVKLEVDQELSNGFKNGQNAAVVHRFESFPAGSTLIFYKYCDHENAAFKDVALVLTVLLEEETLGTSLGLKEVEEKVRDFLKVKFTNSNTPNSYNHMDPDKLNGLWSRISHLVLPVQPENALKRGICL
# [10] = molecular target: Alpha-bungarotoxin (Bungarus multicinctus) (UniProt P60615); assay: compounds binding labelled alpha-BTX control protein – biochemical, small-molecule microarray, Alexa647 label, 635/667 nm fluorescence, artefact control for SMM control protein annotation, profiling panel (AID 1117); settings: alpha-BTX-A647 binding fluorescence, higher = more signal
# Alpha-bungarotoxin (Bungarus multicinctus), sequence (P60615 whole entry, looked up): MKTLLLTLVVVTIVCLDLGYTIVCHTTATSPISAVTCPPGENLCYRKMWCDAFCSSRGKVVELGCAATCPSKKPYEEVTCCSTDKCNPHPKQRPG
SMILES,composite z-score [1],z-score [2],composite z-score [3],composite z-score [4],composite z-score [5],composite z-score [6],composite z-score [7],composite z-score [8],composite z-score [9],composite z-score [10]
CCOC(=O)NN=C1C[C@@H](O)[C@@H](O)[C@@H]2[C@@H]3C(=O)N(Cc4ccccc4)C(=O)[C@@H]3CC[C@@H]12,-0.337,-0.16,0.349,-0.546,-0.659,0.134,-0.2,-0.207,0.297,-0.168
CCC[C@@H]1C[C@@]1(CCC)[C@@H](NC(=O)c1ccc(-c2ccccc2)cc1)c1cccc(Cl)c1,-0.802 and 0.457,-2.13 and -2.05,-0.307 and -0.135,-1.57 and 0.535,-1.45 and 0.215,0.874 and 0.103,2.27 and -0.138,2.75 and 0.507,0.415 and 0.868,-0.899 and -0.0107
C=C[C@H](OC)[C@@H](O)c1ccc(OCCO)cc1,-1.76 and -0.748,-0.142 and 1.09,-1.51 and -1.36,-1.51 and -0.219,-0.045 and -0.319,-0.262 and -0.213,-0.276 and -0.221,-0.674 and -0.402,0.376 and -0.199,-1.55 and -1.04
C=CCN(Cc1ccccc1)C(=O)C1N(CCCCCCO)C(=O)C2C(C(=O)O)C3C=CC21O3 (stereo not given),-0.352 and -1.02,0.0022 and 0.118,-2.37 and -4.16,-0.326 and -0.505,0.498 and 0.722,-0.219 and -0.332,-0.0709 and -0.0035,-0.0211 and -0.316,0.193 and 0.0816,-1.13 and -1.12
CO[C@@H]1C=CCC(=O)N2CCC[C@H]2C(=O)OC[C@H](C)C(=O)OC[C@H]1C,0.172,0.182,0.96,-0.594,-1.16,-0.202,-0.352,-0.216,0.568,-0.0037
COC(=O)CC=C[C@@H](C)[C@@H](CO)NS(=O)(=O)c1ccc(C)cc1,-0.314 and 0.755,-0.465 and -0.0825,0.632 and 0.966,-0.442 and -0.343,-1.01 and -0.837,-0.0405 and -0.0994,-0.522 and 0.111,-0.0503 and 0.0287,-0.145 and 0.808,-0.309 and 0.0211
CO[C@@H]1COC(=O)[C@H](Cc2ccccc2)NC(=O)CC=C[C@@H](C)[C@H](OC)COC(=O)[C@@H](C)NC(=O)CC=C[C@H]1C,0.946 and 0.026,-0.198 and 0.903,0.79 and 0.972,-0.913 and -0.79,-1.89 and -1.85,-0.1 and -0.22,-0.362 and -0.102,-0.201 and -0.278,0.596 and -0.19,-0.527 and -0.862
Cc1ccc(S(=O)(=O)N[C@H]2COC(=O)[C@@H](Cc3ccccc3)NC(=O)[C@@H](C)COC(=O)CC=C[C@@H]2C)cc1,-1.28 and 0.123,1.41 and -1.89,0.839 and 0.546,-0.233 and -0.354,-0.372 and -0.879,-0.1 and -0.0912,0.0494 and -0.138,-0.122 and -0.038,0.15 and -0.0849,0.423 and -0.1
CCN1C(=O)[C@H]2[C@H]3[C@H](O)[C@H](O)CC(=NNC(=O)OCc4ccc(OC)cc4)[C@H]3CC[C@H]2C1=O,-0.432,0.182,0.261,-0.222,0.161,0.0597,0.0611,0.664,0.537,0.379
CC(C)[Si]1(C(C)C)OCc2cc(C3CC3)nc(CCc3ccccc3)c21,-0.789 and 0.192,-0.745 and -0.958,0.045 and 0.273,0.154 and -0.425,-0.253 and -0.002,-0.15 and -0.0512,-0.181 and -0.221,0.0732 and -0.0554,-0.527 and 0.362,0.0536 and -0.448
C=CCN(C(=O)C(c1cccs1)N(C(=O)/C=C\C(=O)O)C(C)(C)CO)c1ccc(OC)cc1 (stereo not given),-0.759 and -0.652,0.0435 and 2.82,-1.77 and -2.47,0.459 and -0.933,0.891 and 0.235,-0.0455 and -0.166,-0.138 and -0.0626,0.162 and 0.292,0.588 and 1.06,-2.1 and -1.16
C=CC[C@@H](O)c1ccc(O)c2ccccc12,0.837 and 1.21,-1.89 and -2.65,0.723 and 0.901,-1.52 and -0.403,-1.59 and -1.41,-0.101 and -0.0704,0.296 and -0.0553,-0.369 and -0.55,0.848 and 0.0091,2.05 and 1.17
C=CCN(CCCCC)C(=O)C(c1cccs1)N(CCOCCO)C(=O)/C=C\C(=O)O (stereo not given),-1.74 and -0.0507,-0.572 and 0.96,-0.828 and -1.56,-1.04 and -0.776,-0.408 and 0.326,-0.135 and -0.199,-0.223 and -0.283,-0.308 and 0.0644,-0.922 and -0.405,-0.676 and 1.14
Cc1ccc(S(=O)(=O)N[C@H]2COC(=O)[C@@H](C)COC(=O)[C@H](C)NC(=O)CC=C[C@H]2C)cc1,-0.799,-0.128,0.715,-0.82,-0.994,0.027,0.0538,-0.234,1.09,-0.458
C=CC[C@@H](O)c1ccc(OCCO)cc1,-1.68 and -0.85,1.71 and 1.54,-0.301 and -1.81,-1 and -1.27,-0.166 and -0.74,-0.184 and -0.247,-0.138 and -0.0626,-0.435 and -0.201,0.141 and -0.598,-0.416 and 1.32
COc1ccc(-c2ccc3c(n2)CCCN3CC(O)CN2CCCc3nc(-c4ccc(Br)cc4)ccc32)cc1 (stereo not given),0.363 and -0.763,-2.44 and -0.174,0.61 and 0.922,0.347 and 0.413,0.116 and -0.108,0.0994 and -0.006,0.896 and 0.233,0.202 and 0.309,0.498 and 0.282,2.04 and 1.76
CC(=O)OC[C@H]1O[C@H](C#CC(C)(C)C)C=C[C@@H]1OC(C)=O,1.31,-1.94,0.934,0.957,0.189,-0.191,0.0596,-0.433,0.852,1.09
C=CCN(C(=O)C(c1cccs1)N(C(=O)/C=C\C(=O)O)c1ccc(CCO)cc1)C(C)(C)C (stereo not given),-1.51 and -0.35,-0.18 and 0.135,-3.2 and -3.93,0.295 and 0.0738,1.1 and 0.871,-0.148 and -0.27,-0.0035 and 0.568,1.1 and -0.0102,3.3 and 2.33,-0.263 and -1.06
